In the library only some 4.8% were active in any assay of this set; here they are far more common.
S2 tox: cell viability loss in ATXN counter-screen. 400,000 compounds, 0.49% hits. Potency, µM (top dose mostly 56.7 µM), most hits filed as cytotoxic. AID 651635. S2 cells (HEK-293 line with an ATXN2-luciferase reporter) viability, CellTiter-Fluor protease fluorescence, 24 h; also: potency is read from the fitted curve at half-maximal effect; nearly all actives have a fitted effect of over 40% in size
ATXN2 expr inh: inhibitors of ATXN2 expression; 360,000 compounds, 0.72% hits; Potency, µM (highest dose often 57 µM), without a hit: at the top dose activity change, negative = inhibition, usual class: inhibitors; HEK-293 ATXN2-luciferase reporter, luminescence, 24 h; AID 1745845; also: potency is read from the fitted curve at half-maximal effect; % is scaled to controls: 0 for no effect and ±100 for the full control effect; nearly all actives have a fitted effect of over 55% in size
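ATXN2-luciferase reporter cells (luciferase flanked by upstream and downstream ATXN2 gene portions) were treated 24 h at 37 °C with compounds at up to 57 uM. SteadyGlo luminescence gave expression; GF-AFC fluorescence gave viability.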
D3 antag: blocks the human D3 dopamine receptor; AID 652054; max response, negative = inhibition, %; D3R cells, DiscoveRx beta-arrestin luminescence, antagonist mode; active compounds read low; 360,000 compounds, 2.5% hits; P35462; in the data active = max response below about -50%; inconclusive = no clear call, values can overlap the other calls; also: % is scaled to controls: 0 for no effect and ±100 for the full control effect
Target sequence (P35462 whole entry, looked up): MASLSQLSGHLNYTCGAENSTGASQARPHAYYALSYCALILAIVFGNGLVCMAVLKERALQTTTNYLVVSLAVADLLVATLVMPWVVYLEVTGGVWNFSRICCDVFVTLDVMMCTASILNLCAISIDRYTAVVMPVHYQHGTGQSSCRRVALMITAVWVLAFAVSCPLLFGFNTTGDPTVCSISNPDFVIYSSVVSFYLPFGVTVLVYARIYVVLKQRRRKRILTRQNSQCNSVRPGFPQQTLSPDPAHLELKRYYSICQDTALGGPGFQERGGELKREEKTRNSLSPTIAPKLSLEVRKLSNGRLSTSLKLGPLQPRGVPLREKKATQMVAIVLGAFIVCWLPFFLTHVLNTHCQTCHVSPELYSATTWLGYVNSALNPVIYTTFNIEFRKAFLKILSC
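Cells expressing the human receptor were seeded at 1500 cells/well, incubated overnight at 37 degrees C in 5% CO2, then exposed to library compounds with dopamine controls for 90 minutes at 37 degrees C before luminescent detection.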
D3 ag: D3 dopamine receptor (human) agonism. P35462. D3R DiscoveRx beta-arrestin cells, luminescence, 90 min. max activation, %. 410,000 compounds, 0.58% hits. AID 652048; in the data active = max activation above about 30%; also: 0% is about no effect
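Cells at 1500/well, incubated overnight, then treated with pinned compounds (dopamine as control) for 90 min at 37 degrees C. DiscoveRx reagent added for 30 - 60 minutes at room temperature; luminescence read.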
HepG2 viability: HepG2 cytotoxicity, counter-screen for TGF-b inhibitors; HepG2 CAGA-GFP viability, ATP luminescence, 18 h; Potency, µM (series often up to 46.1 µM), without a hit: at the top dose activity change, negative = cytotoxicity, hits mostly cytotoxic; 410,000 compounds, 0.76% hits; AID 588856; also: potency is read from the fitted curve at half-maximal effect
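HepG2 CAGA-GFP cells (1000/well, DMEM with 1% FBS) received compound, then TGF-beta at 500 pg/mL final, and were incubated 18 hours at 37 degrees C. Viability was read by CellTiter-Glo luminescence. Media-only wells were set as complete cell-killing and DMSO as no toxicity.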
TGFb SMAD3 inh: TGF-b pathway inhibition; HepG2 CAGA-GFP TGF-b/SMAD3 reporter, GFP fluorescence, 18 h; TGF-beta stimulated, 500 pg/mL final; Potency, µM (titrated, usually from 46.1 µM), inactives show top-dose activity, negative = inhibition, most hits filed as inhibitors; 410,000 compounds, 1.2% hits; AID 588855; also: potency is read from the fitted curve at half-maximal effect; % is scaled to controls: 0 for no effect and ±100 for the full control effect; nearly all actives have a fitted effect of over 65% in size
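HEPG2 CAGA-GFP, 1000 cells/well; 2 h settle, 37 C; cpd via pin tool; TGF-b 500 pg/mL final; 18 h, 37 C; GFP imaging ex488/em500-530; %Activity normalised to -TGF-b and +DMSO controls; CRC fit, curve class.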
Active calls of the source: *; i = inactive; ? = inconclusive; . = no result given; ! = a repeat was not active. Unless noted, calls follow the shape of the dose curve; as a rule, active = well fitted curve in the direction sought with a large enough effect; inconclusive = small, poorly fitted or top-dose-only effect, or another doubt; inactive = no such curve, though single readings can be large; an effect the other way counts as inactive or inconclusive.

SMILES	S2 tox	ATXN2 expr inh	D3 antag	D3 ag	HepG2 viability	TGFb SMAD3 inh
Cc1ccc(NC(=O)CSc2nccn2-c2ccccc2)cc1	.	.	.	-7.5	-22.3%	0.0%
CCc1cccc(C)c1NC(=O)COCc1cc(-c2ccc3c(c2)OCO3)on1	.	.	.	3.9	-41.9%	-22.4%
Cc1nn(-c2ccccc2)c2c1N(CCCC(=O)NCc1ccc(OC(C)C)cc1)C(=O)CS2	?	?	.	-13.3	-20.2%	?
O=C(Nc1ccccc1)NC(Cc1ccc(O)cc1)C(=O)O (configuration not stated)	i	2.7%	-65.3*	21.9	-3.1%	-3.9%
Cc1cc(/C=C/c2ccnc3ccccc23)ccc1N(C)C	.	.	.	.	-44.2%	-27.0%
CCOC(=O)/C(=C\c1ccc([N+](=O)[O-])o1)NC(=O)c1ccccc1	?	-21.2%	13.6	0.7	11.2µM*	?
CCOC(=O)C1CCN(C(=O)CCNC(=O)c2ccccc2OC)CC1	i	-5.5%	-2.9	-4.5	-0.3%	26.7%
S=c1[nH]nc(-c2ccccn2)n1/N=C/c1ccc(Cl)c(Cl)c1	i	2.0%	-15.2	-12.8	-16.0%	-25.0%
CC(C)c1ccccc1NC(=O)Nc1nc(C(N)Cc2ccc(C(F)(F)F)cc2)cs1 (configuration not stated)	.	?	36.6	13.8	8.91µM*	11.2µM*
Cc1ccc(Nc2cc(C)nn2-c2nc(C)cc(=O)[nH]2)cc1	2µM*	1.12µM*	-66.8*	0.3	-27.3%	2.24µM*
Cc1ccc(NC(=O)c2ccc(CN3CC(=O)N4CCCCC4C3=O)cc2)cc1C (configuration not stated)	.	.	.	-4.5	-8.4%	-4.3%
CC(CNC(=O)Cn1cnc2c(NCc3ccccc3)ncnc21)c1ccccc1 (configuration not stated)	i	0.9%	5.4	45.3*	11.2%	-6.9%
c1cc(CNc2ccc3c(c2)OCO3)ccn1	i	26.2%	-2.4	-0.5	1.0%	3.1%
COc1cc(OC)nc(Nc2nc(C(N)Cc3ccc(C(F)(F)F)cc3)cs2)n1 (configuration not stated)	?	?	0.0	-1.4	10µM*	?
CC(NC(=O)c1ccco1)c1nnc2n1CCN(Cc1ccc(N3CCCC3)cc1)CC2 (configuration not stated)	i	.	.	.	.	.
CCn1c2ccccc2c2nnc(SCCCn3c(=O)[nH]c4ccccc43)nc21	20µM*	?	49.7	29.9	2.6%	-1.6%
CCC(C(=O)Nc1cc(F)ccc1F)n1nc(C)c2c(C)n(-c3ccc(C)cc3)nc2c1=O (configuration not stated)	?	?	30.6	58.8*!	-12.6%	?
COc1ccc(S(=O)(=O)c2cnc3ccc(Cl)cc3c2N2CCCCC2C)cc1 (configuration not stated)	?	?	.	-16.1	-59.5%	?
Cc1cccc(N2CCN(C(=S)Nc3ccc4nc(N5CCN(C)CC5)cc(C)c4c3)CC2C)c1 (configuration not stated)	.	.	-21.8	-18.5	10µM*	?
O=C(Nc1ccc(CN2CCOCC2)cc1)c1cc2ccccn2n1	i	22.4µM*	0.9	-4.2	-31.0%	-10.7%
Oc1ccc(Br)cc1-c1nc2cnccn2c1NC1CCCC1	i	-16.1%	?	-6.0	11.2µM*	-28.3%
Cc1cccc2c(C(O)c3cn(C)c4ccccc34)c[nH]c12 (configuration not stated)	.	.	.	.	-35.1%	?
COc1cc(SC)ccc1C(=O)Nc1nc2ccccc2[nH]1	i	0.316µM*	-2.8	-4.4	10µM*	18.4%
COc1cc(/C=N/O)cc(Br)c1OCc1ccc(Cl)cc1	i	?	-21.4	3.9	12.6µM*	?
O=C(NC1CC1)[C@@H]1C[C@H](Sc2nc3ccccc3[nH]2)CN1CC1CCCCC1	i	.	.	.	.	.
SMILES	S2 tox	ATXN2 expr inh	D3 antag	D3 ag	HepG2 viability	TGFb SMAD3 inh
O=[N+]([O-])c1cc(/C=N\Nc2nc(-c3ccccc3)cs2)ccc1O	?	10.5%	-9.3	2.2	10.4%	5.2%
CC(=O)Nc1ccc(/C=C/c2sc3ccccc3[n+]2CCCCI)cc1	.	.	.	.	-20.6%	15.3%
CC1CN(CCC(=O)NC(c2cccnc2)C(F)(F)F)Cc2cc(Cl)ccc2O1 (configuration not stated)	i	.	.	.	.	.
O=c1[nH]nc(OCCCc2ccc(Cl)cc2)c(NCc2cccnc2)c1Br	.	24.3µM*	.	.	.	.
COC(=O)c1ccc(N/N=C/c2cc([N+](=O)[O-])cc(OC)c2O)cc1	i	0.0%	-10.2	-12.5	5.8%	-0.7%
CC1(C)CC(NC(=O)c2ccc(Cl)c(S(=O)(=O)N(Cc3ccccc3)c3ccccc3)c2)CC(C)(C)N1	.	?	-22.5	-9.6	17.8µM*	?
CCOC(=O)C(=O)N(C)c1c(CC)nc2c(OCCC3CCCCC3)cccn12	i	-17.2%	-84.4*	-22.2	-21.0%	-6.6%
NS(=O)(=O)c1cc(C(=O)NN2C[C@H]3[C@H]4CCC(C4)[C@H]3C2)ccc1Cl	i	0.7%	.	.	.	.
COc1ccccc1NC(=O)c1sc2nc(-c3cc4cc(Cl)ccc4oc3=O)[nH]c(=O)c2c1C	.	.	.	-0.1	1.8%	15.8%
Cc1nc2ccc(NC(=O)c3ccccc3)cc2s1	i	40.4%	-14.3	-2.3	-6.3%	-4.1%
Cc1ccc(NNC(=O)c2ccno2)c(C)c1	i	?	1.9	34.6*	-0.4%	9.1%
CCN1CCc2c(sc(-n3cccc3)c2C(C)NC(=O)Nc2ccc(Br)cc2)C1 (configuration not stated)	.	.	.	-20.7	14.1µM*	10µM*
CCCS(=O)(=O)NCCc1sc2nc(-c3ccc(Cl)cc3)nn2c1C	.	.	.	3.6	-38.3%	?
O=C(O)c1cccc(N2C(=O)c3cc([N+](=O)[O-])cc4cc([N+](=O)[O-])cc(c34)C2=O)c1	?	?	-57.9*	-25.4	2.6%	-11.5%
Cc1cc(C(=O)N/N=C/c2cc(Cl)cc([N+](=O)[O-])c2O)n[nH]1	i	-10.0%	-1.0	1.1	1.8%	-11.7%
CCOc1ccccc1NC(=O)CN(CCc1ccccc1)S(=O)(=O)c1ccc(C)cc1	i	5.4%	.	-11.9	-15.8%	-23.1%
CC(C)C[C@@H](CSc1ccc(Br)cc1)N1CCN(CC(C)C)CCC1=O	?	14.1%	-50.3*	-42.6	-9.5%	-19.5%
